Assay results reported in PubChem BioAssay (NCATS).
Several values for one entry are separate records, joined by “and”; a condition that tells them apart may be missing. Identical values can stand only once. Records with an inconclusive call do not appear. The source holds several records for some structures; these can differ, active in one and inactive in another. Activity calls are given as the source filed them. The call rests on the fitted dose curve; in most records, active means well fitted inhibition curve with a large enough effect; inconclusive means small, poorly fitted or top-dose-only effect; inactive means flat fitted curve, though single readings scatter.

system: TAB165; experiment: qHTS profiling for inhibitors of Plasmodium falciparum proliferation (AID 504749);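 on activity, negative = inhibition: 0% = DMSO vehicle and full inhibition = artemisinin control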; conditions: P. falciparum in erythrocytes, SYBR Green DNA, 72 h; series mostly up to 28.7 µM; activity, negative = inhibition: at the top concentration
Method in brief: (§1)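 P. falciparum-infected erythrocytes (0.3% parasitemia, 2.5% hematocrit) incubated with compound 72 h at 37 C, 5% CO2. Parasite DNA detected by SYBR Green after lysis, overnight at room temperature; normalised to 0.29 uM artemisinin and DMSO.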
Further: nearly all actives have a fitted effect of over 60% in size.
Potency means the concentration at half of the fitted maximal effect.

| Compound | activity, negative = inhibition | Potency |
| --- | --- | --- |
| CC(c1cc2ccccc2s1)N(O)C(N)=O (configuration not stated) | 5.08% (inactive) | – |
| CNC[C@H](O)c1cccc(O)c1 | 5.82% (inactive) | – |
| O=NN(CCCl)C(=O)NCCCl | 9.25% (inactive) | – |
| NC(N)=NC(=O)c1nc(Cl)c(N)nc1N | – | 11.2 µM (active) |
| O=c1n(CCCN2CCN(c3cccc(Cl)c3)CC2)nc2ccccn12 | 0.913% [at 12.8 µM] (inactive) | – |
| Cc1[nH]c(=O)c(C#N)cc1-c1ccncc1 | 1.58% (inactive) | – |
| N=c1nc(N2CCCCC2)cc(N)n1O | 16.5% (inactive) | – |
| CC(C[N+](C)(C)C)OC(N)=O (configuration not stated) | 0.0879% (inactive) | – |
| CCCCNc1cc(C(=O)O)cc(S(N)(=O)=O)c1Oc1ccccc1 | -3.14% [at 12.8 µM] (inactive) | – |
| Cc1cn[nH]c1 | 9.35% (inactive) | – |
| CC(C)NCC(O)COc1ccc(COCCOC(C)C)cc1 (configuration not stated) | 4.7% (inactive) | – |
| Cc1[nH]c(=O)c(C#N)cc1-c1ccc2nccn2c1 | 0.314% (inactive) | – |
| CCOC(=O)C1=C[C@]2(CC)CCCN3CCc4c(n1c1ccccc41)[C@@H]32 | – | 12.6 µM (active) |
| CC(=O)Oc1ccccc1C(=O)O | 5.75% (inactive) | – |
| CCc1ccc(CCOc2ccc(CC3SC(=O)NC3=O)cc2)nc1 (configuration not stated) | 5.45% (inactive) | – |
| NC(=O)c1cnccn1 | 16.4% (inactive) | – |
| O=C1CCC(N2C(=O)c3ccccc3C2=O)C(=O)N1 (configuration not stated) | 3.63% (inactive) | – |

system: W2; experiment: as above; conditions: P. falciparum in erythrocytes, SYBR Green DNA, 72 h; series mostly up to 28.7 µM; activity, negative = inhibition: at the top concentration
Method in brief: as §1

| Compound | activity, negative = inhibition | Potency |
| --- | --- | --- |
| CC(c1cc2ccccc2s1)N(O)C(N)=O (configuration not stated) | 1.92% (inactive) | – |
| Cc1c(C)c2c(c(C)c1O)CCC(C)(COc1ccc(CC3SC(=O)NC3=O)cc1)O2 (configuration not stated) | – | 6.75 µM (active) |
| NC(N)=NC(=O)c1nc(Cl)c(N)nc1N | – | 2.13 µM (active) |
| O=c1n(CCCN2CCN(c3cccc(Cl)c3)CC2)nc2ccccn12 | -1.95% [at 12.8 µM] (inactive) | – |
| Cc1[nH]c(=O)c(C#N)cc1-c1ccncc1 | -27.8% (inactive) | – |
| N=c1nc(N2CCCCC2)cc(N)n1O | -4.06% (inactive) | – |
| CC(C[N+](C)(C)C)OC(N)=O (configuration not stated) | -7.1% (inactive) | – |
| CCCCNc1cc(C(=O)O)cc(S(N)(=O)=O)c1Oc1ccccc1 | 9.19% [at 12.8 µM] (inactive) | – |
| Cc1cn[nH]c1 | 20.8% (inactive) | – |
| CC(C)NCC(O)COc1ccc(COCCOC(C)C)cc1 (configuration not stated) | 1.17% (inactive) | – |
| Cc1[nH]c(=O)c(C#N)cc1-c1ccc2nccn2c1 | -3.83% (inactive) | – |
| CC(=O)Oc1ccccc1C(=O)O | -2.71% (inactive) | – |
| CCc1ccc(CCOc2ccc(CC3SC(=O)NC3=O)cc2)nc1 (configuration not stated) | -11.3% (inactive) | – |
| NC(=O)c1cnccn1 | -11.4% (inactive) | – |
| O=C1CCC(N2C(=O)c3ccccc3C2=O)C(=O)N1 (configuration not stated) | 12.3% (inactive) | – |

system: CRL-7250; experiment: Cytotoxic Profiling of Annotated Libraries Using Quantitative High-Throughput Screening (AID 1296008); conditions: Five cell lines viability, CellTiter-Glo ATP luminescence, 48-72 h; max response: stronger effect = lower value; on max response: on the % scale 0 is the no-effect control and ±100 the full control effect
Method in brief: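 Cells exposed to compounds for 48 or 72 hr at 37 degrees Celsius. Viability read as ATP-coupled luminescence with CellTiter-Glo after 10 min at room temperature.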

| Compound | max response | outcome | Potency |
| --- | --- | --- | --- |
| CC(c1cc2ccccc2s1)N(O)C(N)=O (configuration not stated) | -2.06% (inactive) | inactive | – |
| Cc1ccnc(NS(=O)(=O)c2ccc(NC(=O)Nc3ccc(S(=O)(=O)Nc4nccc(C)n4)cc3)cc2)n1 | -2.52% (inactive) | – | 0.372 µM (active) |
| CNC[C@H](O)c1cccc(O)c1 | -1.79% (inactive) and -10.1% (inactive) | – | – |
| OC(CCN1CCCCC1)(c1ccccc1)C1CC2C=CC1C2 (configuration not stated) | – | inactive | – |
| O=NN(CCCl)C(=O)NCCCl | -1.64% (inactive) | inactive | – |
| S=C(NCc1ccc2c(c1)OCO2)N1CCN(c2ncnc3c2oc2ccccc23)CC1 | -64.3% (inactive) | – | 1.46 µM (active) |
| O=C(Nc1ccc(F)c(C(F)(F)F)c1)Nc1nnc(-c2ccncc2)s1 | 2.14% (inactive) | – | – |
| Cc1c(C)c2c(c(C)c1O)CCC(C)(COc1ccc(CC3SC(=O)NC3=O)cc1)O2 (configuration not stated) | – | inactive | – |
| NC(N)=NC(=O)c1nc(Cl)c(N)nc1N | -0.0311% (inactive) | inactive | – |
| COc1ccc(CCN2CCN(CCCc3ccccc3)CC2)cc1OC | – | inactive | – |
| O=c1n(CCCN2CCN(c3cccc(Cl)c3)CC2)nc2ccccn12 | -10.4% (inactive) | inactive | – |
| Cc1[nH]c(=O)c(C#N)cc1-c1ccncc1 | 1.86% (inactive) and -12.7% (inactive) | inactive | – |
| COc1cc(Nc2ncc3c(n2)-c2ccc(Cl)cc2C(c2c(F)cccc2OC)=NC3)ccc1C(=O)O | – | – | 20.6 µM (active) |
| N=c1nc(N2CCCCC2)cc(N)n1O | -9.52% (inactive) and -1.74% (inactive) | – | – |
| CC(C[N+](C)(C)C)OC(N)=O (configuration not stated) | 0.597% (inactive) | inactive | – |
| c1ccc([C@H]2CN3CCSC3=N2)cc1 | -3.88% (inactive) and 4.82% (inactive) | – | – |
| CCCCNc1cc(C(=O)O)cc(S(N)(=O)=O)c1Oc1ccccc1 | 0.377% (inactive) | inactive | – |
| CCN(CC)CCCC(C)Nc1ccnc2cc(Cl)ccc12 (configuration not stated) | 3.49% (inactive) | inactive | – |

| Compound | max response | outcome | Potency |
| --- | --- | --- | --- |
| CC(C=CC1=C(C)CCCC1(C)C)=CC=CC(C)=CC(=O)O | -11.2% (inactive) | – | – |
| Cc1cn[nH]c1 | -13.4% (inactive) | – | 5.26 µM (active) |
| CC(C)OC(=O)C1=CN(C(=O)c2ccc(F)c(F)c2)CC(C)(C)c2c1[nH]c1ccccc21 | 1.22% (inactive) | inactive | – |
| CC(C)NCC(O)COc1ccc(COCCOC(C)C)cc1 (configuration not stated) | -5.09% (inactive) | inactive | – |
| COc1ccc([C@@H]2CC(=O)c3c(O)cc(O[C@@H]4O[C@H](CO[C@@H]5O[C@@H](C)[C@H](O)[C@@H](O)[C@@H]5O)[C@@H](O)[C@H](O)[C@@H]4O)cc3O2)cc1O | -5.3% (inactive) | inactive | – |
| Cc1[nH]c(=O)c(C#N)cc1-c1ccc2nccn2c1 | 0.18% (inactive) | inactive | – |
| CCOC(=O)C1=C[C@]2(CC)CCCN3CCc4c(n1c1ccccc41)[C@@H]32 | 1.21% (inactive) | inactive | – |
| O=C1CCCC2=C1C(c1[nH]ncc1Cl)N=C(Nc1nc3ccccc3o1)N2 (configuration not stated) | 2.7% (inactive) | inactive | – |
| CC(=O)Oc1ccccc1C(=O)O | 0.351% (inactive) and -4.5% (inactive) | – | – |
| CCc1ccc(CCOc2ccc(CC3SC(=O)NC3=O)cc2)nc1 (configuration not stated) | -4.18% (inactive) and 2.83% (inactive) | – | – |
| NC(=O)c1cnccn1 | 3.02% (inactive) and 1.22% (inactive) | – | – |
| Cc1cnc(NC(=O)C2=C(O)c3ccccc3S(=O)(=O)N2C)s1 | – | inactive | – |
| O=C1CCC(N2C(=O)c3ccccc3C2=O)C(=O)N1 (configuration not stated) | 1.53% (inactive) | inactive | – |
| C[C@H](NC(=O)Cc1cc(F)cc(F)c1)C(=O)N[C@@H]1C(=O)N(C)c2ccccc2-c2ccccc21 | – | inactive | – |
| COc1cc(F)c(F)c(Nc2ccc(I)cc2F)c1NS(=O)(=O)C1(C[C@H](O)CO)CC1 | -24.3% (inactive) | – | 5.8 µM (active) |
| Cc1cnc(Nc2ccc(OCCN3CCCC3)cc2)nc1Nc1cccc(S(=O)(=O)NC(C)(C)C)c1 | – | – | 3.72 µM (active) |
| C[C@@H]1CN(Cc2ccc(F)cc2)[C@@H](C)CN1C(=O)c1cc2c(C(=O)C(=O)N(C)C)cn(C)c2cc1Cl | 4.08% (inactive) | inactive | – |
